Sampled rows, rich in hits. Any-hit rate of the full collection: about 11%.
AMA1 RON2 block: disrupts binding of P. falciparum AMA1 to RON2; AlphaScreen AMA1-biotinylated RON2 peptide binding; Potency, µM (top dose mostly 58.2 µM), without a hit: at the highest dose activity change, negative = inhibition, most hits filed as inhibitors; hit rate 0.2% among 360,000; AID 720542;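 further: 0% = vehicle wells and -100% = peptide control; nearly all actives have a fitted effect of over 45% in size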
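AMA1 (3D7) with his tag at 25 nM final met compounds first, then biotinylated RON2 peptide at 25 nM; detection used donor plus acceptor beads, 10 µg/mL apiece, read by AlphaScreen after 30 min at room temperature.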
Pf growth 96h: P. falciparum growth inhibition at 96 hours; P. falciparum luciferase reporter growth, 96 h; Potency, µM (top dose mostly 28.7 µM), inactives show at the top dose activity change, negative = inhibition, actives largely listed as inhibitors; hit rate 6.9% among 320,000; further: on the % scale 0 is the no-effect control and ±100 the full control effect
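P. falciparum expressing integrated firefly luciferase grown in erythrocytes (2% hematocrit, 0.05% parasitemia final) with compounds for 96 hours at 37 C, 5% CO2. Growth inhibition read as loss of luminescence after adding luciferase detection reagent.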
Sm TGR block: inhibitors of Schistosoma mansoni thioredoxin glutathione reductase | Q962Y6 | purified TGR, DTNB reduction, TNB absorbance 405 nm | Potency, µM (doses to about 114 µM), inactives show at the highest dose activity change, negative = inhibition, hits mostly inhibitors | hit rate 3% among 360,000; further: on the % scale 0 is the no-effect control and ±100 the full control effect; nearly all actives have a fitted effect of over 60% in size
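Kinetic colorimetric format: TGR-catalysed, NADPH-driven DTNB reduction monitored via TNB absorbance. Enzyme dispensed at 20 nM; compound exposure 15 min at room temperature before reaction start.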
Pf growth 48h: P. falciparum growth inhibition at 48 hours (one generation). P. falciparum luciferase growth in erythrocytes, 48 h. Potency, µM (series often up to 28.7 µM), inactives show top-dose activity change, negative = inhibition, hits mostly inhibitors. hit rate 5.9% among 310,000. AID 504832; further: on the % scale 0 is the no-effect control and ±100 the full control effect
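First compound was added to culture medium, then infected red cells at 0.1% parasitemia and 2% hematocrit (final). After incubation at 37 C under 5% CO2, luciferase detection reagent was dispensed and light output recorded.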
NS1 function inh: inhibitors of influenza NS1 protein function. hit rate 0.4% among 270,000. Potency, µM (highest dose often 46.1 µM), for the others: at the highest dose activity, positive = more growth; calls by dose curve; further: actives are rising curves; nearly all actives have a fitted effect of over 50% in size
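OD600 was taken as the measure of yeast growth restored by compound in an NS1-expressing S. cerevisiae strain. Cells had been washed out of glucose medium and diluted 1:100 into galactose -URA medium, pH 6.0.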
The depositor's hits bear a star; ? = inconclusive; · = no result shown; [ ] = dose if it differs, or a comment. Unless noted, the call rests on the fitted dose curve; in most records, active means well fitted curve in the direction sought with a large enough effect; inconclusive means small, poorly fitted or top-dose-only effect, or another doubt; inactive means no such curve, though single readings can be large; an effect the other way counts as inactive or inconclusive. Potency means the concentration at half of the fitted maximal effect.

SMILES | AMA1 RON2 block | Pf growth 96h | Sm TGR block | Pf growth 48h | NS1 function inh
O=C(N/N=C/c1cc(Br)ccc1O)Nc1ccccc1 | 44% | 8.3µM* | -12% | ? | -33%
O=C(N/N=C/c1ccc(Br)s1)c1ccc([N+](=O)[O-])cc1 | 11% | -11% | -11% | 2.1µM* | ·
COc1cc(-c2noc(C)c2C#CCO)cc(OC)c1OC | 6% | 4% | 32µM* | 33% | -5%
Cc1c(Br)c(O)c(Br)c2sc(=O)oc12 | ? | ? | 2.8µM* | ? | 3%
CCOc1ccc(-n2ccnc(SCC(=O)Nc3ccc(CC)cc3)c2=O)cc1 | 16% | 20% | -13% | -16% | ·
CCOC(=O)c1scc(-c2ccc(C)cc2)c1S(=O)(=O)Nc1cc(Cl)ccc1OC | · | · | -3% | · | ·
Cc1ccc(C)c(N2CCN(C(=O)c3ccc(N4CCOCC4)c([N+](=O)[O-])c3)CC2)c1 | -15% | 3% | 12% | ? | -17%
CCCCN(C(=O)CCC(=O)Nc1cc(C)on1)C(C(=O)NC1CCCC1)c1ccccc1OCC (stereo unspecified) | -4% | 16% | 16% | 15µM* | 9%
Cn1c(=O)[nH]c(=O)c2c1nc(CN1CCN(c3cccc(Cl)c3)CC1)n2CCc1ccccc1 | 29% | 1% | -25% | ? | 5%
CCOC(=O)c1c(NC(=O)/C=C/C(=O)O)sc(C)c1-c1ccc(C(C)(C)C)cc1 | -5% | 31%[5.75 µM] | -2% | 1.7µM* | 5%
CCCC[C@@H]1C[C@H]1[C@@H](NC(=O)c1cccs1)c1ccc(Cl)cc1 | 14% | 9.3µM* | -9% | ? | -56%
CCOC(=O)c1[nH]c2ccc(OCC)cc2c1NC(=O)CN1CCN(c2ccccn2)CC1 | -6% | 4.7µM* | -21% | 7.4µM* | -64%
O=C(/C(=C/c1ccc(Cl)cc1)c1nc2ccccc2[nH]1)c1cccs1 | 57% | · | ? | 1.7µM* | -195%
COc1ccc(Nc2cc(C)nc3ncnn23)c(OC)c1 | -9% | 2.9µM* | 0% | · | ?
O=C(CSc1ccccc1)N1CCc2c([nH]c3ccccc23)C1c1ccc(Cl)cc1 (stereo unspecified) | · | · | 11% | · | ·
O=C(CCN1C(=O)/C(=C/c2ccccc2)SC1=S)N[C@@H](CO)Cc1ccccc1 | -1% | 13µM* | 7% | 1% | -2%
Nc1nc(N)nc(-c2cc(C(F)(F)F)ccc2Cl)n1 | -3% | 60% | -9% | 1% | ·
CC(O)(c1cccc(F)c1)c1nc(-c2ccc3ccccc3c2)cs1 (stereo unspecified) | 5% | · | · | · | ·
Cc1cc(C(=O)Nc2ccc(S(=O)(=O)N3CCOCC3)cc2)c(C)o1 | -10% | -1% | -6% | -1% | 5%
CCN1CCc2nc3ccccc3c(C(=O)Nc3ccc(C#N)cc3)c2C1 | -2% | 2.6µM* | -11% | ? | ·
COc1ccccc1-c1cc(C(=O)N2CCOCC2)no1 | -1% | ? | 1% | 97% | -3%
COc1ccc(N2CCCC2=N)c(OC)c1 | -4% | 0% | 1% | 13% | 0%
O=C(Nc1cccc(S(=O)(=O)N2CCOCC2)c1)c1c2c(nc3ccccc13)CCC2 | 6% | ? | -13% | ? | 4µM*
COc1ccc(-c2nnc(C3CCN(S(=O)(=O)c4cccc(Cl)c4)CC3)o2)cc1 | · | · | -11% | · | ·
O=C(Nc1ccc(Cl)cc1)Nc1nnc(-c2ccncc2)s1 | 0% | ? | -16% | 17% | -5%
SMILES | AMA1 RON2 block | Pf growth 96h | Sm TGR block | Pf growth 48h | NS1 function inh
CCN1CCCC1CNC(=O)C1CCN(Cc2nc(-c3cccc(Br)c3)oc2C)CC1 (stereo unspecified) | -21% | ? | 4% | 6.6µM* | 3%
CN(CC(=O)Nc1c(Cl)cccc1Cl)C(=O)Cn1[nH]c(=O)c2ccccc2c1=O | 16% | ? | -20% | ? | ·
Cc1cccc(OCC(=O)Nc2ccccc2-c2ccccc2)c1 | 5% | 0% | 3% | 3% | 9%
CCCN(CCC)Cc1c(C(=O)N/N=C/c2ccncc2)nnn1-c1nonc1N | 21% | 5% | 10% | 7% | 2%
CCOC(=O)c1c(NC(=O)C[n+]2ccc(Cc3ccccc3)cc2)sc(C)c1C | -13% | 0% | -21% | ? | ·
CCCOc1ccccc1OCC(=O)N1CCN(S(=O)(=O)c2ccc(Cl)cc2)CC1 | 0% | ? | -30% | ? | ·
Cc1ccc(OC(=O)c2sc3ncn(C)c(=O)c3c2C)cc1 | 13% | ? | -9% | 339% | ·
C/C(=N\O)C(=O)C(CN1CCCCC1)CN1CCCCC1 | 3% | -10% | 1.8µM* | 12% | 4%
CCCCN(C)C(=O)CCCCn1c(=O)[nH]c2cc(OCC)c(OCC)cc2c1=O | -11% | ? | 2% | 10µM* | -2%
CCCN(CCC)CCNC(=O)c1cc2c(-c3ccc(Cl)cc3)nn(C)c2s1 | -10% | 11% | -2% | 0.47µM* | 1%
CC(=O)c1c(C)[nH]c(C(=O)OCC(=O)c2ccc(Br)cc2)c1C | 5% | · | · | · | ·
CCCn1c(N)c(C(=O)CSc2nnc(Cc3ccccc3)o2)c(=O)n(C)c1=O | 1% | ? | -3% | 8.3µM* | -8%
O=C(O)C1C2C=CC(C2)C1C(=O)NCc1cccs1 (stereo unspecified) | 0% | 4.1µM* | · | -1% | 0%
Clc1cccc(C2=NC(c3cccs3)=Nc3ccc(Br)cc3N2)c1 | · | · | 5% | · | ·
O=C(N/N=C/c1ccc([N+](=O)[O-])s1)c1ccncc1 | 43% | 1.5µM* | ? | 4.7µM* | -22%
CCc1cccc(NC(=O)C(Cc2ccccc2)NS(=O)(=O)c2cccs2)c1 (stereo unspecified) | · | · | 9% | · | ·
COc1cccc2sc(N(CCCN(C)C)C(=O)c3ccc(S(=O)(=O)N4CCCc5ccccc54)cc3)nc12 | -12% | ? | 3% | 10µM* | 18%
